For 16 molecules, binding signal results are on record in paper PMC12136788.

Changes are numbered by the printed parent chain. The full ranking holds about 5,800 sequences; the median of “enrichment r” is about 0.54, and the highest 2% start at about 16. The entries come from a sample that favours the highest values as a whole.

B1: chr2:105361111:105361195:-|3pUTR|ENSG00000115641|msi1_unk|total|mutant (ssRNA)
RNA: GGGAGUUCUACAGUCCGACGAUCCUUUCUCACCCAGGCAAUCUUGCCUUCUGGUUUCUUCCAGCCACAUUGAGACUUUCUUCCCGUGCUUUUCAGUGAUACUCACGUUUGCUUAAACCCUUCCGUGCUUUGUGACCGUUCAGUCAACAGAGGAUUGAGCAUCA
B2: ENSG00000013293:stop:overlap|stop_codon|ENSG00000013293|stop_codon|NA|stop_codon (ssRNA)
RNA: GGGAGUUCUACAGUCCGACGAUCAACACAAACAGAACUCAGAGGCCCUGAUUGCAAAUGAUGAGUUAGAUUACUCUCCAGAGUAGGAGAAACACACAAGUGGGUAGAAAUGGUGAUGACUGAUUUUCAGUAACUUAACCUGUGCAACAGAGGAUUGAGCAUCA
B3: ENSG00000070961:be:win_4401|3pUTR|ENSG00000070961|bound_else_gene|NA|bound_elsewhere_windowed (ssRNA)
RNA: GGGAGUUCUACAGUCCGACGAUCGUUAUGACAUCUGUCCUAAUUAGUUUCUUAAAUACAUUUACUACUUAAUGGUUUUGAAGCAACUGUUUAAUUUUUAAAAUUUUUGAAAACUUGCUAAUAACCUUUUGUUCAGAAUUUAGUCAACAGAGGAUUGAGCAUCA
B4: chr8:9779869:9779970:+|3pUTR|ENSG00000173273|msi1|FALSE|unique (ssRNA)
RNA: GGGAGUUCUACAGUCCGACGAUCGGAAUUUCUAGCUUUUCAAGCAGCAUAAGUAGAAUCAACAUUAGGAUGUUUUCAUGAAAUAGCAUCCUUAUACUUCUUUGAGCUUGAUGUUAGUGGCUAGACUGAUUUCCCUUUGCUCUCCAACAGAGGAUUGAGCAUCA
B5: chr11:62152232:62152344:+|3pUTR|ENSG00000149503|unk|total|mutant (ssRNA)
RNA: GGGAGUUCUACAGUCCGACGAUCUGCUCUGUAAACCGUUGUUUUAAUUCCGCUGAAUGUCCGCAUUUCCGUCUUUGGCAUUUCCGCGUUUGGGAGGCCGAUUAAUAAAGUAUAUUCCUUCAAGCCUGCUGUUGAUACCAUGAACAACAGAGGAUUGAGCAUCA
B6: chr10:62094764:62094865:+|3pUTR|ENSG00000150347|msi1|FALSE|unique (ssRNA)
RNA: GGGAGUUCUACAGUCCGACGAUCGAUGAACUCCCCAACCCACUGUGCCCCUCCCGCAACACUACCAGUAGACUUUAGAACCAUAGUUAACUAAGUCUUUUACCUCUGAGAUACUUAAUUCUGGGAAAAUUGGUGACAAUUUUCCAACAGAGGAUUGAGCAUCA
B7: chrX:85861749:85861850:-|3pUTR|ENSG00000188419|msi1|total|mutant (ssRNA)
RNA: GGGAGUUCUACAGUCCGACGAUCCUAAUUUAAAAUUUCAGAAAAUGCUAUUAAAGAAUUUUGAUUCAAGUAUUUAAACUGUUCCGUUAUGCAUGCUUCUUAUUAACCGAAAAUGAUAAUACCAUUCCGUUCCGUGAUCAGUAUCAACAGAGGAUUGAGCAUCA
B8: chr11:62152232:62152344:+|3pUTR|ENSG00000149503|unk|FALSE|unique (ssRNA)
RNA: GGGAGUUCUACAGUCCGACGAUCUGCUCUGUAAAUAGUUGUUUUAAUUUAGCUGAAUGUUAGCAUUUUAGUCUUUGGCAUUUUAGCGUUUGGGAGGUAGAUUAAUAAAGUAUAUUCCUUCAAGCCUGCUGUUGAUACCAUGAACAACAGAGGAUUGAGCAUCA
B9: ENSG00000071054:stop:overlap|stop_codon|ENSG00000071054|stop_codon|NA|stop_codon (ssRNA)
RNA: GGGAGUUCUACAGUCCGACGAUCCUGGUGGCAGCAGUCAGGUUUAUUUCAUGACCUUAGGCAGGACUUCUCUUCUGAGCUGGUAGAAGCAGUGUGAUCCAGGGAUUACUGGCCUCCAGAGUCUUCAAGAUCCUGAGAACUUGGCAACAGAGGAUUGAGCAUCA
B10: chrX:85861749:85861850:-|3pUTR|ENSG00000188419|msi1|FALSE|unique (ssRNA)
RNA: B7 RNA with C83U, C84A, C126U, C127A, C131U, C132A
B11: chr5:136976780:136976881:-|3pUTR|ENSG00000152377|msi1|FALSE|unique (ssRNA)
RNA: GGGAGUUCUACAGUCCGACGAUCCUUAAAUUAGCAUGUUCCAAUCCAGUCGGCAUUGCCUGAAUACAGUAGCAUCAUACCUAUAGUUGGUCUUAGAUAAGAAAUGAACUACUUGAUAUAGCAAAGUCCUUUGGCUUCGUAAAUCAACAGAGGAUUGAGCAUCA
B12: ENSG00000198589:be:win_9701|3pUTR|ENSG00000198589|bound_else_gene|NA|bound_elsewhere_windowed (ssRNA)
RNA: GGGAGUUCUACAGUCCGACGAUCCAAGGAUUUGGAAUGAACAAUUCAGUUUGACAGAAAAAGCUGAAUAAAAUGGCAUCUGUAAUUGAAUUGUUGGAAAUGCCUUUUUUGCUCCUAAAUUUUAAACAUCAUUAAUAAAAUAAUCAACAGAGGAUUGAGCAUCA
B13: chr5:136976780:136976881:-|3pUTR|ENSG00000152377|msi1|total|mutant (ssRNA)
RNA: B11 RNA with U31C, A32C, U69C, A70C, U83C, A84C, U93C, A94C, U118C, A119C
B14: chr10:99876058:99876159:-|3pUTR|ENSG00000107554|msi1|FALSE|bound_elsewhere (ssRNA)
RNA: GGGAGUUCUACAGUCCGACGAUCUUGAGCCUAAUGGAAGACUGGAUGUCUUUCUUCUUCAUCCAAGCACCCUAAUGACUGUUUAGUUACAUCCAUAGAUGCAGACAACAUAACACCUGUGACUUACUUGAAUUGGGAUAAGCCCAACAGAGGAUUGAGCAUCA
B15: ENSG00000107021:stop:overlap|stop_codon|ENSG00000107021|stop_codon|NA|stop_codon (ssRNA)
RNA: GGGAGUUCUACAGUCCGACGAUCACCCCAUCACAGAUGUCUGCCAGAUCCUGCAGAAAGCCAAGGAGCUCCAAGACUCAAAGUAGCCCGGCGGCAAGAGGCCCAUGUUCCGGAGAGAAGCCUCCCGACCCUGUGCCCUGGCUCCAACAGAGGAUUGAGCAUCA
B16: ENSG00000136451:be:win_2701|3pUTR|ENSG00000136451|bound_else_gene|NA|bound_elsewhere_windowed (ssRNA)
RNA: GGGAGUUCUACAGUCCGACGAUCUGUAAAUAUGGACAUCACUUUUUUUUUCUUUGAGAAAACACUUGUAUCAGCUUUGUGGUGUUUUCAGGGAGACAGCUGUCUGCAUUCCCUGUAGAAACCCAGCAAUGAUUAUGCACGUUGCAACAGAGGAUUGAGCAUCA

The test deals with MSI1 full-length (mouse, UniProt Q61474 1-362). Description: nsRBNS (natural sequence RNA bind-n-seq); RBNS binding buffer (assumed for nsRBNS): 25 mM Tris pH 7.5, 150 mM KCl, 3 mM MgCl2, 0.01% Triton X-100, 500 ug/ml BSA, 20 U/ml SUPERase-In, 4 C; UNK is unkempt and MSI1 is Musashi-1; names of the RNAs are library labels; protein concentration not given here; high values mean tight binding.
Chain of MSI1 full-length (Q61474 whole entry): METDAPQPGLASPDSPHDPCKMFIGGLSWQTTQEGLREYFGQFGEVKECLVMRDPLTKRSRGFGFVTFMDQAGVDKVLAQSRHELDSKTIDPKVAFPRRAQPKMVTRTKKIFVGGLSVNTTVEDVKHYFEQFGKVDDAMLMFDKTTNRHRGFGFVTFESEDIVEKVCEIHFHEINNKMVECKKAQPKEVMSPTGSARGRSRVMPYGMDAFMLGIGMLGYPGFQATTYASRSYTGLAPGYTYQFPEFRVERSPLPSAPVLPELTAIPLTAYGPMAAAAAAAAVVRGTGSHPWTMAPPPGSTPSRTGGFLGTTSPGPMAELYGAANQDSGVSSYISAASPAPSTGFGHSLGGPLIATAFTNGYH
Take B1: the binding signal was 0.426 enrichment R.
B2 returned a binding signal of 18.5 enrichment R.
The value for B3 was 3.8 enrichment R; that for B4 was 0.275 enrichment R; that for B5 was 0.406 enrichment R.
The molecule B6 registered a binding signal of 12.5 enrichment R.
The value for B7 was 0.789 enrichment R; that for B8 was 70 enrichment R.
The value for B9 was 0.605 enrichment R.
For B10 the value was 54.6 enrichment R.
Molecule B11 came in with a binding signal of 71.2 enrichment R.
The molecule B12 registered a binding signal of 0.605 enrichment R.
For B13, the binding signal worked out at 0.478 enrichment R.
Turning to B14, the binding signal amounted to 0.725 enrichment R.
In turn, B15 showed a binding signal of 0.38 enrichment R.
For B16 the value was 0.266 enrichment R.
